Records with an inconclusive call do not appear. The source made the active and inactive calls. The calls were made as follows, unless noted: active = hit-call score of the fitted dose curve at least 0.9, where 1 is the maximum; inconclusive = response in the unintended direction; inactive = score below 0.9.
Assays:
PGR (gene 5241) [1] = molecular target: PGR (gene 5241) (UniProt P06401); experiment: TOX21_PR_BLA_Followup_Antagonist_ratio: Tox21 HEK293 Progesterone Receptor (PR) Antagonism Beta-lactamase Follow-Up Assay, Ratio (AID 2283934)
Summary of the method: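 PR-UAS-bla HEK293T cells in medium with 2% charcoal-stripped FBS were treated with compounds plus 1 nM (final) promegestone (R5020) for 16 hr at 37C. LiveBLAzer B/G FRET substrate was then added for 2 h at room temperature; signal is cleaved/uncleaved substrate ratio versus DMSO.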

[2] = TOX21_PR_BLA_Followup_Agonist_viability: Viability Assessment in the Tox21 HEK293 Progesterone Receptor (PR) Agonism Beta-lactamase Follow-Up Assay (AID 2283935);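 also: signal loss means lower viability so actives are cytotoxic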
Summary of the method: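 PR-UAS-bla HEK293T cells in 2% charcoal-stripped FBS medium, compound added after 6 hr plating, 16 hr at 37C/5% CO2. After bla FRET read, CellTiter-Glo added; luminescence read after 30 min at room temperature; signal loss marks cytotoxicity.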

[3] = TOX21_PR_BLA_Followup_Antagonist_viability: Viability Assessment in the Tox21 HEK293 Progesterone Receptor (PR) Antagonism Beta-lactamase Follow-Up Assay (AID 2283936);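 also: hits lower the luminescence signal meaning cytotoxicity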
Summary of the method: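 PR-UAS-bla HEK293T cells (3,000/well, 2% charcoal-stripped FBS) given compound plus R5020 agonist, 16 h at 37C. CellTiter-Glo added after bla read, 30 min at room temperature; luminescence loss indicates cytotoxicity.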

PGR (gene 5241) [4] = molecular target: PGR (gene 5241) (UniProt P06401); experiment: TOX21_PR_LUC_Followup_Agonist: Tox21 HEK293 Progesterone Receptor (PR) Agonism Luciferase Follow-Up Assay (AID 2283937; active = hit-call score of the fitted dose curve at least 0.9, where 1 is the maximum; inactive = score below 0.9)
Summary of the method: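 HEK293-PR-A-luc cells, pre-cultured 5 days in medium with 10% charcoal-stripped FBS, were seeded at 3,000 cells/well, rested 5 h at 37C, then exposed to compounds 16 h at 37C; luciferase read by ONE-Glo luminescence after 30 min.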

PGR (gene 5241) [5] = molecular target: PGR (gene 5241) (UniProt P06401); experiment: TOX21_PR_LUC_Followup_Antagonist: Tox21 HEK293 Progesterone Receptor (PR) Antagonism Luciferase Follow-Up Assay (AID 2283938);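 also: curve fitted upward as signal gain over DMSO baseline despite antagonist label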
Summary of the method: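 HEK293-PR-A-luc cells were precultured 5 days in medium with 10% charcoal-stripped FBS, seeded 3,000/well, then exposed to compounds in DMSO for 16 h at 37C. Luciferase was read by ONE-Glo luminescence after 30 min at room temperature.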

[6] = molecular target: T1, Thyroid hormone receptor alpha (Rattus norvegicus) + Thyroid hormone receptor beta (Rattus norvegicus) (UniProt P18113+P63059); experiment: TOX21_TR_LUC_GH3_Antagonist_Followup: Tox21 GH3 Thyroid Hormone Receptor Antagonism Luciferase Follow-Up Assay (AID 2283942)
Summary of the method: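 Rat pituitary GH3 cells with a TRα/TRβ-driven luciferase reporter, 5 h attachment, then 15 concentrations (92 uM to 5nM final) plus 1.0 nM T3 agonist, 24 h at 37C/5% CO2. ONE-Glo luminescence; signal change fitted against DMSO baseline.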

THRB (gene 7068) [7] = molecular target: THRB (gene 7068) (UniProt P10828); experiment: TOX21_TRB_BLA_Antagonist_Followup_ratio: Tox21 Thyroid Hormone Receptor beta Antagonism Beta-lactamase (BLA) Follow-Up Assay, Ratio (AID 2283958)
Summary of the method: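 GAL4-DBD/human TRβ-LBD fusion in GeneBLAzer UAS-bla HEK293T cells, 3,000 cells/well in phenol red-free DMEM with 2% charcoal-stripped FBS; compounds at 11 concentrations in triplicate, 18 h at 37C. CCF4-AM substrate 2 h, 460:530 nm ratio relative to DMSO.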

[8] = TOX21_TRB_BLA_Antagonist_Followup_viability: Viability Assessment in the Tox21 Thyroid Hormone Receptor beta Antagonism Beta-lactamase (BLA) Follow-Up Assay (AID 2283961)
Summary of the method: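 HEK293T cells stably expressing GAL4-DBD/human TRβ-LBD with UAS-bla reporter, 3,000 cells/well in phenol red-free DMEM, 2% charcoal-stripped FBS. Compounds at 11 concentrations in triplicate, 18 h at 37C/5% CO2; viability by CellTiter-Glo luminescence after 30 min at room temperature.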

THRB (gene 7068) [9] = molecular target: THRB (gene 7068) (UniProt P10828); experiment: TOX21_TRB_COA_Antagonist_Followup_ratio: Tox21 Thyroid Hormone Receptor beta Antagonism through Coactivator Recruitment Follow-Up Assay, Ratio (AID 2283967)
Summary of the method: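 Cell-free TR-FRET coactivator recruitment with GST-tagged TRβ LBD (5.0 nM) and fluorescein-labeled SRC-2 peptide (200 nM) detected by terbium anti-GST antibody (2 nM). The 520:495 nm emission ratio was normalized to DMSO (0%) and T3 (100%).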

[10] = molecular target: Retinoic acid receptor RXR-alpha (Homo sapiens) (UniProt P19793); experiment: TOX21_TR_RXR_BLA_Antagonist_Followup_ratio: Tox21 Thyroid Hormone Receptor beta Retinoid X Receptor alpha (RXRa) Antagonism Beta-lactamase (BLA) Follow-Up Assay, Ratio (AID 2283972)
Summary of the method: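 RXRa-UAS-bla HEK293T cells in phenol red-free DMEM with 2% charcoal-stripped FBS; compounds at 11 concentrations in triplicate, 16 h at 37C. LiveBLAzer FRET-B/CCF4-AM substrate 2 h at room temperature; read as 460:530 nm ratio versus DMSO.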

[11] = TOX21_TR_RXR_BLA_Antagonist_Followup_viability: Viability Assessment in the Tox21 Thyroid Hormone Receptor beta Retinoid X Receptor alpha (RXRa) Antagonism Beta-lactamase (BLA) Follow-Up Assay (AID 2283979)
Summary of the method: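 RXRa-UAS-bla HEK293T cells seeded 2,500/well in phenol red-free DMEM with 2% charcoal-stripped FBS, attached 5 h, then exposed to compounds at 11 concentrations in triplicate for 16 h at 37C/5% CO2. Viability read by CellTiter-Glo ATP luminescence; bidirectional fit versus DMSO.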

[12] = molecular target: T1, Thyroid hormone receptor alpha (Rattus norvegicus) + Thyroid hormone receptor beta (Rattus norvegicus); experiment: TOX21_TR_LUC_GH3_Agonist_Followup: Tox21 GH3 Thyroid Hormone Receptor Agonism Luciferase Follow-Up Assay (AID 2283939)
Summary of the method: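 Rat GH3 cells (1,500/well) in serum-free assay medium, treated with 15-point series, 92 uM to 5 nM final, for 24 h at 37C. Luciferase via ONE-Glo luminescence; gain of signal fitted against DMSO, T3 positive control.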

THRA (gene 7067) = THRA (gene 7067) (UniProt P10827); experiment: TOX21_TRA_COA_Agonist_Followup_ratio: Tox21 Thyroid Hormone Receptor alpha Agonism through Coactivator Recruitment Follow-Up Assay, Ratio (AID 2283948; active = hit-call score of the fitted dose curve at least 0.9, where 1 is the maximum; inactive = score below 0.9)
Summary of the method: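 Read-out is the 520/495 nm emission ratio (ex 340 nm), scaled between DMSO-only wells as 0% and T3 wells as 100%. It reflects fluorescein-SRC-2 peptide recruitment to GST-TRα LBD detected via terbium anti-GST antibody.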

THRB (gene 7068) [13] = molecular target: THRB (gene 7068) (UniProt P10828); experiment: TOX21_TRB_BLA_Agonist_Followup_ratio: Tox21 Thyroid Hormone Receptor beta Agonism Beta-lactamase (BLA) Follow-Up Assay, Ratio (AID 2283954)
Summary of the method: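 Human TRβ LBD–GAL4 DBD fusion in GeneBLAzer UAS-bla HEK293T cells; 11 concentrations in triplicate, 18 h at 37°C/5% CO2, T3 as agonist control. CCF4-AM substrate 2 h at room temperature; 460:530 nm ratio fitted for gain of signal versus DMSO.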

[14] = TOX21_TRB_BLA_Agonist_Followup_viability: Viability Assessment in the Tox21 Thyroid Hormone Receptor beta Agonism Beta-lactamase (BLA) Follow-Up Assay (AID 2283956)
Summary of the method: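 TRb-bla HEK293T cells (GAL4-DBD/human TRb LBD) in 2% charcoal-stripped FBS medium were exposed 18 h at 37C to 11 concentrations in triplicate. CellTiter-Glo ATP luminescence was read after 30 min at room temperature, with bidirectional fitting against DMSO.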

THRB (gene 7068) [15] = molecular target: THRB (gene 7068) (UniProt P10828); experiment: TOX21_TRB_COA_Agonist_Followup_ratio: Tox21 Thyroid Hormone Receptor beta Agonism through Coactivator Recruitment Follow-Up Assay, Ratio (AID 2283963; active = hit-call score of the fitted dose curve at least 0.9, where 1 is the maximum; inactive = score below 0.9)
Summary of the method: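 Signal is the 520/495 nm emission ratio (excitation 340 nm), scaled between DMSO-only wells as 0% and T3 wells as 100%. It reflects fluorescein-labeled SRC-2 peptide recruitment to GST-TRβ ligand-binding domain detected via terbium anti-GST antibody.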

[16] = molecular target: Retinoic acid receptor RXR-alpha (Homo sapiens) (UniProt P19793); experiment: TOX21_TR_RXR_BLA_Agonist_Followup_ratio: Tox21 Thyroid Hormone Receptor beta Retinoid X Receptor alpha (RXRa) Agonism Beta-lactamase (BLA) Follow-Up Assay, Ratio (AID 2283968)
Summary of the method: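 RXRa-UAS-bla HEK293T cells (GAL4 beta-lactamase reporter) were treated with compounds at 11 concentrations in triplicate for 16 h at 37C/5% CO2, then loaded with CCF4-AM substrate for 2 h at room temperature; activity is the 460:530 nm ratio versus DMSO baseline.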

[17] = TOX21_TR_RXR_BLA_Agonist_Followup_viability: Viability Assessment in the Tox21 Thyroid Hormone Receptor beta Retinoid X Receptor alpha (RXRa) Agonism Beta-lactamase (BLA) Follow-Up Assay (AID 2283970)
Summary of the method: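 RXRa-UAS-bla HEK293T cells seeded at 2,500/well in phenol red-free DMEM with 2% charcoal-stripped FBS, exposed to compound 16h at 37C/5% CO2 in qHTS. Viability read by CellTiter-Glo ATP luminescence; bidirectional fitting against DMSO baseline, signal loss indicating cytotoxicity.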

[18] = TOX21_PR_LUC_Followup_Agonist_viability: Viability Assessment in the Tox21 HEK293 Progesterone Receptor (PR) Agonism Luciferase Follow-Up Assay (AID 2283941);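 also: loss of signal means cytotoxicity so actives lower viability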
Summary of the method: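 HEK293-PR-A-luc cells, pre-cultured 5 days in 10% charcoal-stripped FBS, were seeded at 3,000 cells/well, rested 5 h at 37C, then given compound in DMSO for 16 h at 37C. Cellular ATP was read by CellTiter-Glo luminescence; signal loss indicates cytotoxicity.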

[19] = TOX21_PR_LUC_Followup_Antagonist_viability: Viability Assessment in the Tox21 HEK293 Progesterone Receptor (PR) Antagonism Luciferase Follow-Up Assay (AID 2283940)
Summary of the method: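 HEK293-PR-A-luc cells, precultured 5 days in assay medium with 10% charcoal-stripped FBS, were seeded at 3,000 cells/well, treated with compounds in DMSO for 16 h at 37C, and viability was read as cellular ATP by CellTiter-Glo luminescence.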

Measured: AC50

Chain of THRA (gene 7067) (P10827 whole entry, looked up, the tested form may be a part): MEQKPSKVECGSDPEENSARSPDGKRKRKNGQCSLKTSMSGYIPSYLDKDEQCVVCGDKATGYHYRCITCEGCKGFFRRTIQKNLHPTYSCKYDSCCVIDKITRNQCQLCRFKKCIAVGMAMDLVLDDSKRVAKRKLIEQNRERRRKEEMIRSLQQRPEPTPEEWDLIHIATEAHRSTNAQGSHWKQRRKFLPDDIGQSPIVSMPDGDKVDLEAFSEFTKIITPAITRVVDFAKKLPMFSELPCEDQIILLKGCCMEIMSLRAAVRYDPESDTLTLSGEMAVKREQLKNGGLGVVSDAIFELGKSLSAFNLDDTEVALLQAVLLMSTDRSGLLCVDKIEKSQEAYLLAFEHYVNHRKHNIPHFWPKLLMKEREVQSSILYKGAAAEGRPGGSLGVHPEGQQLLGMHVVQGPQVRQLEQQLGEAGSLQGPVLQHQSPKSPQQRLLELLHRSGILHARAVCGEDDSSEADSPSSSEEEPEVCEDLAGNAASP
T1 sequence (P63059 whole entry, looked up): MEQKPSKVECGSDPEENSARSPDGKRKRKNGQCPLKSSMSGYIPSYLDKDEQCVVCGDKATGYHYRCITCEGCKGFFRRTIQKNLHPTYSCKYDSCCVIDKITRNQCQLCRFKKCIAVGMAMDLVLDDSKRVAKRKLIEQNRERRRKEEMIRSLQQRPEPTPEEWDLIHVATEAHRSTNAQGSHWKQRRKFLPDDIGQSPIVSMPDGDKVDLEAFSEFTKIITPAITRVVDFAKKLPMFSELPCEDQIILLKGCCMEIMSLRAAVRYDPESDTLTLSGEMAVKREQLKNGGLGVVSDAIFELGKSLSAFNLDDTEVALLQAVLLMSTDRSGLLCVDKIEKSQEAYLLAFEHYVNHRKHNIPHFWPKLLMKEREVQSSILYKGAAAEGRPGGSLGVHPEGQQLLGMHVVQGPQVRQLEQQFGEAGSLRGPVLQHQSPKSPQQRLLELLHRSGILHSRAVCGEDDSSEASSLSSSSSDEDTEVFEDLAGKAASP
T1 sequence (P18113 whole entry, looked up): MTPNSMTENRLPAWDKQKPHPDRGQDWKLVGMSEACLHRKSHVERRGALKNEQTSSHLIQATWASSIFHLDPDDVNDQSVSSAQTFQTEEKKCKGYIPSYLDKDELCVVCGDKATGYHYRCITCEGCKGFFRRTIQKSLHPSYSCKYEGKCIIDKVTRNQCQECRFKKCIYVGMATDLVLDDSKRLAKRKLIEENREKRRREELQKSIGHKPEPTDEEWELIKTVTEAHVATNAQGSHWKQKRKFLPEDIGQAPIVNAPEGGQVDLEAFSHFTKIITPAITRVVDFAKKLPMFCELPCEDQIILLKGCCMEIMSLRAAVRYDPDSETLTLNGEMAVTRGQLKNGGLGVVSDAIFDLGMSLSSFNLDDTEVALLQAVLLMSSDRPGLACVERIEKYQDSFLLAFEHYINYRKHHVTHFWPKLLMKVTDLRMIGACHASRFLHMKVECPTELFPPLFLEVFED
Chain of Retinoic acid receptor RXR-alpha (Homo sapiens) (P19793 whole entry, looked up, the tested form may be a part): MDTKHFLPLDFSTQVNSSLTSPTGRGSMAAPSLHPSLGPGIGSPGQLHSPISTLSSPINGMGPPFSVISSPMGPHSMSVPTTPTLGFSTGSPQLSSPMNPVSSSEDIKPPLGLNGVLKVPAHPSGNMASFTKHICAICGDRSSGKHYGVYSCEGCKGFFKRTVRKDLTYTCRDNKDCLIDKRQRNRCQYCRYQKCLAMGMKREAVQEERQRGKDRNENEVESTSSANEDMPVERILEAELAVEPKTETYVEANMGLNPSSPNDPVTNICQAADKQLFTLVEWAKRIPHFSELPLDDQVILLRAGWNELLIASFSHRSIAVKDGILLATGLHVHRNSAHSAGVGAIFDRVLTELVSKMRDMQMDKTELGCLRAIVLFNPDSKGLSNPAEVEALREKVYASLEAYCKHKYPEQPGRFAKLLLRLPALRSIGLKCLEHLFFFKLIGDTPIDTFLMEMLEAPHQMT
Chain of PGR (gene 5241) (P06401 whole entry, looked up): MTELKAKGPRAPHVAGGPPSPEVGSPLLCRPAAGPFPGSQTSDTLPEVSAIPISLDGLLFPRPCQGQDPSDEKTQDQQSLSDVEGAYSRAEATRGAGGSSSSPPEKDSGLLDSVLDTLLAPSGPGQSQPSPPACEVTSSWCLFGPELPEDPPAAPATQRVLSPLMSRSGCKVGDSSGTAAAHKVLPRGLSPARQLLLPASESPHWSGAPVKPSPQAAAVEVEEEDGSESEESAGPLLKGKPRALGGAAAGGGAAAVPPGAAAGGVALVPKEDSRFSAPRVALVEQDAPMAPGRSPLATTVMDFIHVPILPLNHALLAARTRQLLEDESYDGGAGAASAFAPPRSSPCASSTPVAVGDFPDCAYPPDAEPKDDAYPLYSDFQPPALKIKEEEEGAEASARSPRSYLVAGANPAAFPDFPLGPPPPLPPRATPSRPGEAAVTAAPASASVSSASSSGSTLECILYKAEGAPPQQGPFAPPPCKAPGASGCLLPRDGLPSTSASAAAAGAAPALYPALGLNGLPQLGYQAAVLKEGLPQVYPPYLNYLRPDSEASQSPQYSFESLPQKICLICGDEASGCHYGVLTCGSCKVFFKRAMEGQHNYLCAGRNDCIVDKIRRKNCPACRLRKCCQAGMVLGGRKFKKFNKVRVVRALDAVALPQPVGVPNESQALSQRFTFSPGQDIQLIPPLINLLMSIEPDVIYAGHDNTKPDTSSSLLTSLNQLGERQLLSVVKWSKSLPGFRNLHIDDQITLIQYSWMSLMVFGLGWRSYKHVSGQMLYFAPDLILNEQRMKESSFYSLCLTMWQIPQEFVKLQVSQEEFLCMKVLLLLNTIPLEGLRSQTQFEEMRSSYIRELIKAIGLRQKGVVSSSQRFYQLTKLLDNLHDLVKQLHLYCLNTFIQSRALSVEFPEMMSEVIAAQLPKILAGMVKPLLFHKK
Chain of THRB (gene 7068) (P10828 whole entry, looked up, the tested form may be a part): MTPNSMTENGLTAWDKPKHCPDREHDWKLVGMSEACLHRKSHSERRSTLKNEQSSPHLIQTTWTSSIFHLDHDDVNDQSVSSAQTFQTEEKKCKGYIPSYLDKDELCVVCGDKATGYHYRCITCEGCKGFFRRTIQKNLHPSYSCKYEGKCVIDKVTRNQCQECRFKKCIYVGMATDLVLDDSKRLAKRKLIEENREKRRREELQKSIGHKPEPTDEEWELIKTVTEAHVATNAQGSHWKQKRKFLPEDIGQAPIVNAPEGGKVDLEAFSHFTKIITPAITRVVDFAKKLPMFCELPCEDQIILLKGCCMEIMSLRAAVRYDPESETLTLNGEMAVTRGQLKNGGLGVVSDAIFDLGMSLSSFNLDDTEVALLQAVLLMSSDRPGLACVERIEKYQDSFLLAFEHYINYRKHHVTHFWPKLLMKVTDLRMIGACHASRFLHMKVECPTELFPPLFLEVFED

CO/N=C(/C(=O)OC)c1ccccc1COc1ccccc1C
inactive: [2] | [3] | PGR (gene 5241) [4] | [8] | THRB (gene 7068) [9] | [10] | [11]
active: PGR (gene 5241) [1] 37.1 µM | PGR (gene 5241) [5] 31.5 µM | [6] 9.33 µM | THRB (gene 7068) [7] 23.1 µM

CCC1(c2ccccc2)C(=O)N=C(O)NC1=O (stereo not given)
inactive: [12] | THRA (gene 7067) | THRB (gene 7068) [13] | [14] | THRB (gene 7068) [15] | [16] | [17]

CCOP(=S)(Oc1ccc([N+](=O)[O-])cc1)c1ccccc1 (stereo not given)
inactive: [3] | [18]
active: PGR (gene 5241) [1] 5.36 µM | PGR (gene 5241) [5] 7.8 µM

CCOP(=S)(OCC)SCSc1ccc(Cl)cc1
inactive: [2] | [3]
active: PGR (gene 5241) [1] 9.94 µM | PGR (gene 5241) [5] 20.4 µM

CC(Cc1ccc(OCC(=O)O)cc1)NCC(O)c1csc(C(F)(F)F)n1 (stereo not given)
inactive: [12] | THRA (gene 7067) | [14] | THRB (gene 7068) [15] | [16] | [17]

O=C(O)C(Cl)Cl
inactive: [12] | THRA (gene 7067) | THRB (gene 7068) [13] | [14] | THRB (gene 7068) [15] | [16] | [17]

O=S1(=O)OCC2C(CO1)C1(Cl)C(Cl)=C(Cl)C2(Cl)C1(Cl)Cl (stereo not given)
inactive: [2] | [3] | [19] | [18]
active: PGR (gene 5241) [1] 24.2 µM | PGR (gene 5241) [5] 27.1 µM

— PubChem BioAssay (EPA / NIEHS)
